Assay results from PubChem BioAssay (EPA / NIEHS).
Several values for one entry are separate records, joined by “and”; a condition that tells them apart may be missing. Identical values can stand only once. Some compounds were tested as several samples or in several runs, with calls that do not always agree. Activity calls are given as the source filed them. Rule for the calls: active = hit-call score of the fitted dose curve at least 0.9, where 1 is the maximum; inactive = score below 0.9.

What was measured:
[1] = read-out: TIMP metallopeptidase inhibitor 2 (TIMP2), TIMP2 (gene 7077); test: BSK_KF3CT_TIMP2: BioMAP Diversity Plus: KF3CT Assay for TIMP metallopeptidase inhibitor 2 (TIMP2) Biomarker Activity (AID 2283071); conditions: primary human keratinocytes with fibroblasts; actives raise or lower the signal
Summary of the method: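 Human primary keratinocyte/foreskin fibroblast co-culture dosed with chemical and sampled at 24 h. TIMP-2 levels quantified by ELISA; bidirectional fitting against DMSO negative control as baseline.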

[2] = read-out: Transforming growth factor beta 1 (TGFb1), TGFB1 (gene 7040); test: BSK_KF3CT_TGFb1: BioMAP Diversity Plus: KF3CT Assay for Transforming growth factor beta 1 (TGFb1) Biomarker Activity (AID 2283072); conditions: primary human keratinocytes with fibroblasts; actives raise or lower the signal
Summary of the method: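 Human keratinocyte plus foreskin fibroblast primary co-culture, dosed with chemical for 24 h. TGF-b1 quantified by ELISA. Activity fitted bidirectionally against DMSO negative control as baseline.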

[3] = read-out: Matrix Metallopeptidase 9 (MMP9), MMP9 (gene 4318); test: BSK_KF3CT_MMP9: BioMAP Diversity Plus: KF3CT Assay for Matrix Metallopeptidase 9 (MMP9) Biomarker Activity (AID 2283074); conditions: primary human keratinocytes with fibroblasts; actives raise or lower the signal;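 for AC50: MMP9 protein level quantified by ELISA in the co-culture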
Summary of the method: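 Human keratinocyte and foreskin fibroblast co-culture exposed to chemicals for 24 h; MMP9 biomarker measured by ELISA, bidirectional fitting relative to DMSO; cytotoxicity tracked by SRB total protein staining in parallel cultures.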

[4] = read-out: urokinase plasminogen activator (uPA), PLAU (gene 5328); test: BSK_KF3CT_uPA: BioMAP Diversity Plus: KF3CT Assay for urokinase plasminogen activator (uPA) Biomarker Activity (AID 2283075); conditions: primary human keratinocytes with fibroblasts; actives raise or lower the signal
Summary of the method: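 Primary human keratinocyte/foreskin fibroblast co-culture exposed to chemical; uPA measured by ELISA at 24 h. Bidirectional fit versus DMSO, with parallel SRB total-protein staining for cytotoxicity.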

[5] = read-out: CD40, CD40 (gene 958); test: BSK_LPS_CD40: BioMAP Diversity Plus: LPS Assay for CD40 Biomarker Activity (AID 2283076); conditions: primary human HUVEC with PBMC; actives raise or lower the signal
Summary of the method: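 HUVEC plus PBMC co-culture stimulated with LPS; CD40 quantified by ELISA 24 h after compound dosing. Fitting was bidirectional relative to DMSO. SRB staining of parallel cultures flagged overt cytotoxicity.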

[6] = read-out: E-selectin (Homo sapiens) (UniProt P16581); test: BSK_LPS_Eselectin: BioMAP Diversity Plus: LPS Assay for Eselectin Biomarker Activity (AID 2283077); conditions: primary human HUVEC with PBMC; actives raise or lower the signal
Summary of the method: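 Human umbilical vein endothelial cells co-cultured with PBMC under LPS stimulation; cell-surface E-selectin measured by ELISA 24 h after dosing. Change in either direction versus DMSO, with SRB total-protein staining in parallel cultures for cytotoxicity.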

[7] = read-out: Interleukin-8 (IL8), CXCL8 (gene 3576); test: BSK_LPS_IL8: BioMAP Diversity Plus: LPS Assay for Interleukin-8 (IL8) Biomarker Activity (AID 2283078); conditions: primary human HUVEC with PBMC; actives raise or lower the signal
Summary of the method: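 Human umbilical vein endothelial cells co-cultured with PBMC, LPS-stimulated, exposed to compound for 24 h. IL-8 quantified by ELISA; fitted in both directions against DMSO, with SRB total-protein staining of parallel cultures for cytotoxicity.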

[8] = BSK_LPS_SRB: Viability Assessment in the BioMAP Diversity Plus: LPS Assay (AID 2283079); conditions: primary human HUVEC with PBMC;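 note: total protein by sulforhodamine B absorbance as a cytotoxicity measure; measured one day after compound addition; fitted in both directions against DMSO so loss or gain of signal counts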
Summary of the method: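 Co-culture of human umbilical vein endothelial cells and PBMC, read 24 h after dosing. Total protein by 0.1% SRB staining after 10% TCA fixation, absorbance at 560 nm; bidirectional fit against DMSO.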

[9] = read-out: C-C motif chemokine 2 (Homo sapiens) (UniProt P13500); test: BSK_KF3CT_MCP1: BioMAP Diversity Plus: KF3CT Assay for Monocyte Chemoattractant Protein 1 (MCP1/CCL2) Biomarker Activity (AID 2283073); conditions: primary human keratinocytes with fibroblasts; actives raise or lower the signal
Summary of the method: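 Human keratinocyte–foreskin fibroblast co-culture; MCP-1 measured by ELISA 24 h after dosing. Bidirectional fit vs DMSO; cytotoxicity tracked by SRB total protein in parallel cultures.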

[10] = read-out: Interleukin-1 alpha (IL1a), IL1A (gene 3552); test: BSK_KF3CT_IL1a: BioMAP Diversity Plus: KF3CT Assay for Interleukin-1 alpha (IL1a) Biomarker Activity (AID 2283070); conditions: primary human keratinocytes with fibroblasts; actives raise or lower the signal
Summary of the method: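 Primary human keratinocyte plus foreskin fibroblast co-culture, dosed and measured at 24 h in 96-well plates. IL-1a level quantified by ELISA; bidirectional fit relative to DMSO.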

Measured: AC50

Sequence of E-selectin (Homo sapiens) (P16581 whole entry, looked up): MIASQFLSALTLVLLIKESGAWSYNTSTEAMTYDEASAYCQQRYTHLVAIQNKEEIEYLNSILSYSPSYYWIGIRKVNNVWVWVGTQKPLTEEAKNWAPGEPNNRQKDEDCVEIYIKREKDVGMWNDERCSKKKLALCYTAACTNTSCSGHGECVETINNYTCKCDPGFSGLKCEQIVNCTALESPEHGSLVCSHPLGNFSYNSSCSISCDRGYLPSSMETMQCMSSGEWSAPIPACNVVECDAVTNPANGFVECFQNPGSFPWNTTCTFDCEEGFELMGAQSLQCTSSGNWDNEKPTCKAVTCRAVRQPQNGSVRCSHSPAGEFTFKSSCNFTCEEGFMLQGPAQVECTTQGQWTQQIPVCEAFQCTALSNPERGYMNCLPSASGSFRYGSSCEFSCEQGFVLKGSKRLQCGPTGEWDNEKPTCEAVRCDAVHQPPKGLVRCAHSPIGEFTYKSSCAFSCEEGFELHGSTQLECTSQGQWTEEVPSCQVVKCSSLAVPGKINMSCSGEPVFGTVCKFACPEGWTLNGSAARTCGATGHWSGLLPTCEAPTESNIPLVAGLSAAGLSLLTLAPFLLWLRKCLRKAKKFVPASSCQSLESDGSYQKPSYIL

CCOC1Oc2ccc(OS(C)(=O)=O)cc2C1(C)C (stereo not drawn)
inactive: [1] | [2] | [3] | [4] | [5] | [6] | [7] | [8]

CCC(C)Nc1c([N+](=O)[O-])cc(C(C)(C)C)cc1[N+](=O)[O-] (stereo not drawn)
inactive: [1] | [9] | [3] | [4] | [7]
active: [5] 31.9 µM | [6] 14.6 µM | [8] 20 µM

CN1CSC(=S)N(C)C1
active: [3] 14.4 µM | [6] 19 µM | [7] 13 µM
inactive: [10] | [1] | [4] | [5] | [8]

COc1cc(OC)nc(NC(=O)NS(=O)(=O)c2cc(NC=O)ccc2C(=O)N(C)C)n1
inactive: [1] | [2] | [3] | [4] | [5] | [6] | [7] | [8]

Cc1cc(C)nc(NC(=O)NS(=O)(=O)c2ccccc2C(=O)OC2COC2)n1
inactive: [10] | [1] | [9] | [3] | [4] | [5] | [6] | [7] | [8]

O=C(Nc1ccccc1)Nc1cnns1
inactive: [10] | [1] | [2] | [3] | [4] | [5] | [6] | [7] | [8]

COC(=O)c1ccccc1CS(=O)(=O)NC(=O)Nc1nc(OC)cc(OC)n1
inactive: [10] | [1] | [2] | [3] | [4] | [5] | [6] | [7] | [8]

N#CN
inactive: [10] | [1] | [9] | [3] | [4] | [5] | [6] | [7] | [8]

CC(C)OC(=O)Nc1cccc(Cl)c1
active: [8] 3.97 µM
inactive: [10] | [1] | [3] | [4] | [5] | [6] | [7]

CCOCN(C(=O)CCl)c1c(C)cccc1CC
active: [3] 12.7 µM | [5] 14.8 µM | [6] 28.5 µM | [8] 22.7 µM
inactive: [1] | [2] | [4] | [7]

N#Cc1c(Cl)c(Cl)c(Cl)c(C#N)c1Cl
active: [10] 1.5 µM | [1] 1.89 µM | [9] 1.79 µM | [3] 1.23 µM | [4] 1.66 µM | [5] 0.148 µM | [6] 0.758 µM | [7] 1.2 µM | [8] 3.65 µM

O=[N+]([O-])c1c(Cl)c(Cl)c(Cl)c(Cl)c1Cl
active: [10] 24.4 µM | [1] 29.9 µM | [3] 15.7 µM | [4] 31 µM | [5] 17.9 µM | [6] 31.1 µM
inactive: [2] | [7] | [8]

CC(C)(C)C(O)C(Oc1ccc(Cl)cc1)n1cncn1 (stereo not drawn)
inactive: [1] | [2] | [3] | [4] | [5] | [6] | [7] | [8]

ClC1C(Cl)C(Cl)C(Cl)C(Cl)C1Cl (stereo not drawn)
active: [1] 20 µM
inactive: [1] | [3] | [4] | [5] | [6] | [7] | [8]

CCOc1nc(NC)nc(NC(=O)NS(=O)(=O)c2ccccc2C(=O)OC)n1
active: [3] 30.4 µM | [4] 37 µM
inactive: [10] | [1] | [5] | [6] | [7] | [8]

C[C@H]1[C@H](c2ccc(Cl)cc2)SC(=O)N1C(=O)NC1CCCCC1
active: [3] 9.22 µM | [8] 10.9 µM
inactive: [10] | [1] | [4] | [5] | [6] | [7]

CC(C)(C)C(O)/C(=C\c1ccc(Cl)cc1Cl)n1cncn1 (stereo not drawn)
active: [1] 33.2 µM | [9] 34.3 µM | [3] 28.5 µM | [4] 32.2 µM | [5] 18.4 µM | [6] 21.9 µM | [7] 32.4 µM | [8] 31 µM

O=S(=O)(O)C(F)(F)C(F)(F)C(F)(F)C(F)(F)C(F)(F)C(F)(F)C(F)(F)C(F)(F)F
inactive: [1] | [2] | [3] | [4] | [5] | [6] | [7] | [8]
active: [1] 33.9 µM and 35.3 µM | [2] 30.1 µM and 31.6 µM and 31.3 µM | [4] 35.6 µM and 30.4 µM | [7] 9.09 µM and 1.92 µM and 7.33 µM

CC(C)N(C(=O)COc1nnc(C(F)(F)F)s1)c1ccc(F)cc1
inactive: [1] | [2] | [3] | [4] | [5] | [6] | [7] | [8]

Clc1ccccc1-c1nnc(-c2ccccc2Cl)nn1
inactive: [1] | [3] | [4] | [5] | [6] | [7] | [8]
active: [10] 2.76 µM

CCCN(CCOc1c(Cl)cc(Cl)cc1Cl)C(=O)n1ccnc1
inactive: [1] | [2] | [3] | [4] | [6] | [7]
active: [5] 20 µM | [8] 31.4 µM

O=C(O)COc1ccc(Cl)cc1Cl
inactive: [10] | [1] | [3] | [4] | [5] | [6] | [7] | [8]

COc1nn(CSP(=S)(OC)OC)c(=O)s1
active: [6] 4.79 µM
inactive: [1] | [2] | [9] | [3] | [4] | [5] | [7] | [8]

COP(=O)(OC)OC=C(Cl)Cl
active: [5] 27.3 µM
inactive: [1] | [2] | [3] | [4] | [6] | [7] | [8]
